Screening results (PubChem)
CHT allo act: CHT positive allosteric modulators, primary screen, cell-based, membrane potential dye, choline EC20; B-score at 10 µM; actives 0.49% (n = 310,000); CHT-expressing cells; active compounds read high; LV-AA mutant CHT in HEK293 cells; High affinity choline transporter 1 (Homo sapiens), Q9GZV3;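 active means initial fluorescence not abnormally high and integrated response B-score, plate-corrected, over 3 SD above library mean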
ANO1 block: TMEM16A chloride channel inhibitors, primary screen, cell-based, HTS | normalized B-score (activity score, 25-100; higher = stronger inhibition) at 10 µM | HEK293 TMEM16A/YFP iodide influx fluorescence, ionomycin | AID 588511, 2011 | actives 1.2% (n = 310,000) | Anoctamin-1 (Mus musculus), Q8BHY3;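 active means ratio plate-corrected score three or more library SD toward inhibition, starting fluorescence score within five deviations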;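 further: score derived from kinetic fluorescence span divided by baseline fluorescence per well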
CHT block: inhibitors of human choline transporter CHT | High affinity choline transporter 1 (Homo sapiens), Q9GZV3 | CHT-expressing cells, membrane potential dye, choline response; active compounds read low | B-score at 10 µM | actives 0.86% (n = 310,000) | AID 488975, 2010;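 active means B-score over 3 SD under the library average, and starting fluorescence ratio not unusually high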;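 further: choline stimulus applied at its EC90 after an EC20 pre-addition; B-score computed on integrated fluorescence ratio after choline addition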
TMEM16A act: TMEM16A chloride channel activators or potentiators, primary screen, cell-based, HTS. actives 0.3% (n = 340,000). HEK293 TMEM16A/YFP-H148Q/I152L, iodide quench fluorescence; active compounds read low. B-score at 10 µM. AID 623877, 2012;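 active means fluorescence-ratio B-score plate-corrected deviation score at least 3 library SD below zero, with starting fluorescence score within 5 deviations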;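 further: channel opened by trigger with iodide after compound preincubation; score built on the fluorescence ratio of max minus min over baseline; more negative score means more quench and so TMEM16A activation or potentiation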
CHT inh conf: CHT inhibitors, confirmation, cell-based, membrane potential dye, duplicate; shares compounds with CHT block; CHT-expressing cells, choline membrane potential dye; LV-to-AA substituted CHT, HEK293 cells; CHT activity remaining % of control (active compounds read low), % at 10 µM; actives 70% (n = 2,400); AID 493221, 2011;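 active means choline transporter activity left, mean of duplicates at 10 µM, below buffer-only control mean minus 3 SD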;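 further: depolarization triggered by choline at its EC90 following an EC20 pre-addition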
HEK293 CHT ctr: membrane potential effects in parental HEK293, counter-screen for CHT inhibitor project, cell-based, membrane potential dye. choline response; active = decrease or increase beyond buffer ±3SD. actives 4% (n = 2,400). shares compounds with CHT block. membrane potential ratio readout (active if shifted either direction beyond buffer ±3SD; no single direction) at 10 µM;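 further: parental cells lack the transporter so any hit is non-specific; ratio is peak minus trough fluorescence over baseline after EC90 choline challenge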
Numbers stand for hits; . = inactive; / = no result shown. This is a sample that favours compounds with a hit; in the whole collection about 2.3% have one here.

SMILES | CHT allo act | ANO1 block | CHT block | TMEM16A act | CHT inh conf | HEK293 CHT ctr
C/C(=N\NC1=NCCN1)c1ccc(Cl)cc1 | . | . | -6.7 | . | 52% | .
Cc1ccc(S(=O)(=O)N2[C@@H](c3ccc(Cl)cc3)C(C(=O)O)=CC[C@H]2c2ccc(Cl)cc2)cc1 | . | 100 | -5.7 | . | 61.6% | .
O=C(NCc1ccco1)C1CCN(C(=O)c2ccc(Cl)cc2)CC1 | / | / | / | . | / | /
COc1cccc(NC(=O)c2nc(S(C)(=O)=O)ncc2Cl)c1 | . | . | -6.85 | . | 36.0% | .
O=C(NC1CCCCCC1)C1c2ccccc2C(=O)N1Cc1cccs1 (configuration not stated) | . | . | . | . | / | /
N=c1n(Cc2ccccc2)c2ccccc2n1CC(O)COc1ccccc1 (configuration not stated) | . | . | -9.8 | . | 38% | .
COc1ccc(OC)c(NC(=S)N2c3ccccc3CC2C)c1 (configuration not stated) | . | . | . | . | / | /
Cc1cc(C)cc(NS(=O)(=O)c2cnc(Cl)c(Cl)c2)c1 | . | . | -8.01 | . | 52.0% | .
CSc1ncccc1C(=O)Nc1cccc(S(=O)(=O)N2CCCCCC2)c1 | / | / | / | . | / | /
CNC(=S)NNC(=O)c1sccc1OCc1ccc(Cl)cc1Cl | . | . | . | . | / | /
O=c1cc(CSc2nc3cc(Cl)ccc3o2)nc2sccn12 | . | . | -5.4 | . | 51% | .
CCCCNS(=O)(=O)c1ccc2nc(SCC(=O)c3ccccc3OC)[nH]c2c1 | . | . | -9.7 | . | 50% | .
COc1cc(-c2ccc3c(=O)c4ccccc4n(C)c3c2)cc(OC)c1OC | . | . | . | . | / | /
Cc1cc(C)cc(NC(=O)c2ccc(N3C(=O)C4CCCCC4C3=O)cc2)c1 (configuration not stated) | . | . | -5.52 | . | 64.6% | .
c1ccc(C(c2ccccc2)N2CCN(Cc3nnnn3C3CCCC3)CC2)cc1 | . | . | -5.57 | . | . | .
Cc1ccc(OCC(=O)NC2CCCC(C)C2C)c([N+](=O)[O-])n1 (configuration not stated) | / | / | / | . | / | /
CCn1c(=N)n(CC(=O)c2ccc(Cl)c(Cl)c2)c2ccccc21 | . | . | . | . | / | /
Nc1nonc1-n1nnc(C(=O)N/N=C/c2ccc(OCc3ccccc3)cc2)c1CN1CCCCC1 | . | . | . | . | / | /
COc1cc(N(C)C)c([N+](=O)[O-])cc1C(=O)NC(C)CNc1ccc([N+](=O)[O-])cc1Cl (configuration not stated) | . | . | -5.63 | . | . | .
O=C(C1CCCN(c2ncnc3c2nc2n3CCCCC2)C1)N1CCN(c2ccc(F)cc2)CC1 (configuration not stated) | . | . | -8.03 | . | 36.8% | .
Cc1ccc(C(=O)N/C(=C\c2cccs2)C(=O)NC2CCCCC2)cc1 | . | . | -5.1 | . | 22% | .
CC1CCCCC1NC(=O)CN1C(=O)NC(C)(c2cc(F)ccc2F)C1=O (configuration not stated) | / | / | / | . | / | /
CC[C@H](C)[C@H](NC(=O)c1ccc(Cl)cc1)C(=O)OCC(=O)c1ccc2c(c1)NC(=O)CO2 | . | . | -5.7 | . | 32% | .
O=C(NC1CCCC1)C1CCN(C(=O)c2cc(Cl)ccc2Cl)CC1 | . | . | . | . | / | /
CC1(C)CC(=O)C=C(Nc2cccc(Cl)c2Cl)C1 | . | . | -4.98 | . | 62.7% | .
SMILES | CHT allo act | ANO1 block | CHT block | TMEM16A act | CHT inh conf | HEK293 CHT ctr
COc1ccc(-n2c(Cc3ccccc3)nnc2SCc2ccc([N+](=O)[O-])cc2)cc1 | . | . | . | . | / | /
OCCN1CCN(c2ncnc3scc(-c4ccc(F)cc4)c23)CC1 | . | . | -5.7 | . | 33% | .
Cc1ccc(S(=O)(=O)N2[C@@H](c3ccc(F)cc3)C(C(=O)O)=CC[C@H]2c2ccc(C(C)C)cc2)cc1 | . | 100 | -6.31 | . | 65.2% | .
COc1cccc(/C=C2\SC(=S)N(NS(=O)(=O)c3ccccc3)C2=O)c1OC | . | . | -5.66 | . | 43.9% | .
CC1CCN(S(=O)(=O)c2ccc3c(c2)N(CC(=O)NCCCN2C(C)CCCC2C)C(=O)CO3)CC1 (configuration not stated) | . | . | -7.4 | . | 34% | .
C=CCNC(=O)CSc1nnc(-c2ccc(S(=O)(=O)N3CCCC3)cc2)n1C | . | . | . | . | / | /
COc1ccc(Cl)cc1NC(=O)C[n+]1cccc(C)c1 | . | . | -8.1 | . | 40% | .
O=C(NNC1=C(C(=O)C(F)(F)F)CCC1)c1cccc(Cl)c1 | . | 100 | -9.8 | . | 40% | .
COc1ccc(N2CCN(CC(=O)Nc3c(C)cc(C)cc3C)CC2)cc1 | . | . | -6.1 | / | 53% | .
Cc1ccc(S(=O)(=O)N2CCN(C(=O)CN3CCOCC3)C2C(C)C)cc1 (configuration not stated) | . | . | . | . | / | /
COc1cc(OC)cc(C(=O)N[C@H](C(=O)OCC(=O)c2ccc3c(c2)NC(=O)CO3)C(C)C)c1 | . | . | . | . | / | /
COCC(=O)Nc1ncc(S(=O)(=O)c2ccc([N+](=O)[O-])cc2)s1 | . | . | . | . | / | /
CCOc1ccccc1OCCC(=O)N1CCN(S(=O)(=O)c2ccccc2[N+](=O)[O-])CC1 | / | / | / | . | / | /
C=CCN1C(=O)c2ccccc2NC1c1cc(Br)cs1 (configuration not stated) | . | . | . | . | / | /
CC(=O)OCC1OC(n2c(S)c(C#N)c(-c3ccccc3)c(C#N)c2=O)C(OC(C)=O)C(OC(C)=O)C1OC(C)=O (configuration not stated) | / | / | / | . | / | /
COc1ccc(-c2csc3ncnc(N4CCN(CCO)CC4)c23)cc1 | . | . | -7.9 | . | 42% | .
Cc1ccc(S(=O)(=O)Nc2ccccc2F)cc1C(=O)N1CCN(c2ccccc2O)CC1 | / | / | / | . | / | /
CC(C)c1nc(C(=O)N2CCCC(N3CCN(c4cccc(Cl)c4)CC3)C2)cs1 (configuration not stated) | . | . | -11.9 | . | 2.6% | .
Cc1nc(SCC(=O)NC(=O)NCc2ccccc2)nc(C)c1C | . | . | -6.2 | . | 69% | .
Cc1ccc(C(=O)CCC(=O)NC2CCCC(C)C2C)cc1 (configuration not stated) | . | . | -5.2 | . | 58% | .
CC(C)[C@H](NC(=O)c1ccccc1)C(=O)OCC(=O)c1ccc2c(c1)NC(=O)CO2 | . | . | -9 | . | 33% | .
CCCCc1cc(O)c(CCCC)c(O)c1 | . | 100 | -5.2 | . | 67% | .
CC1CCCCN1CCNC(=O)CN1C(=O)CSc2ccc(S(=O)(=O)N3CCCCC3)cc21 (configuration not stated) | . | . | -6.7 | . | 45% | .
